PubChem BioAssay (EPA / NIEHS)
Active and inactive are the calls of the source. The calls were made as follows: active = hit-call score of the fitted dose curve at least 0.9, where 1 is the maximum; inactive = score below 0.9.

Test: APR_HepG2_MicrotubuleCSK_24hr: Apredica 24-hour HepG2 Assay for Microtubule CSK Stabilty (AID 2282909)
Conditions: HepG2 microtubule cytoskeleton imaging, actives raise or lower the signal
Procedure, shortened: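 Steps: dose HepG2 for 24 h (0.39–200 uM, 0.5% DMSO); fix 30 min in 3.7% formaldehyde at room temperature; permeabilize; stain alpha-tubulin 60 min; image microtubule cytoskeleton at 20x. Signal change fitted in both directions relative to DMSO.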
For COC(=O)c1c(Cl)c(Cl)c(C(=O)OC)c(Cl)c1Cl, the outcome was “inactive”.
In the case of CC/C(=C\C(=N/O)C(N)=O)C(C)[N+](=O)[O-] (stereo not drawn), the outcome is reported as “inactive”.
With CC(C)=CCC/C(C)=C\CO the outcome was “inactive”.
In the case of CC(=O)OCCC(C)C, the outcome is reported as “inactive”.
For O=C(CCCCCCCCc1cccnc1)N1CCC(C=C(c2ccccc2)c2ccccc2)CC1, the outcome was “inactive”.
In the case of C[C@](N)(Cc1ccc(O)c(O)c1)C(=O)O, the outcome is reported as “inactive”.
With O=P(OC(CCl)CCl)(OC(CCl)CCl)OC(CCl)CCl the outcome was “inactive”.
For CCOC(=O)COc1ccc2c(c1)CC(NCC(O)c1cccc(Cl)c1)CC2 (stereo not drawn), the outcome was “inactive”.
For CNS(=O)(=O)c1cc(C(=O)N2CCC(CCN3C4CCC3CC(n3c(C)nc5ccccc53)C4)(c3cccc(F)c3)CC2)c(Cl)cc1F (stereo not drawn), the AC50 was 52 µM (active).

Test: APR_HepG2_MitoticArrest_24hr: Apredica 24-hour HepG2 Assay for Mitotic Arrest (AID 2282910)
Conditions: high-content imaging, actives raise or lower the signal
Procedure, shortened: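 HepG2 cells, 24 h exposure at 0.39-200 uM (10 concentrations, duplicate, 0.5% DMSO). Fixed, stained for phospho-histone H3 with Hoechst; imaged by high-content microscopy, bidirectional fit versus DMSO.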
With CC(C)CCO the outcome was “inactive”.
For COC(=O)c1c(Cl)c(Cl)c(C(=O)OC)c(Cl)c1Cl, the outcome was “inactive”.
For Clc1nc(Cl)c(Cl)c(Cl)c1Cl, the AC50 was 77.3 µM (active).
In the case of O=c1[nH]c2ccc(S(=O)CCN3CCC(Cc4ccc(F)cc4)CC3)cc2o1 (stereo not drawn), the outcome is reported as “inactive”.
With CC/C(=C\C(=N/O)C(N)=O)C(C)[N+](=O)[O-] (stereo not drawn) the outcome was “inactive”.
In the case of CC(C)=CCC/C(C)=C\CO, the outcome is reported as “inactive”.
In the case of COCCOCCOCCOC, the outcome is reported as “inactive”.
For CC(C)=CCCC(C)CCO (stereo not drawn), the outcome was “inactive”.
With CC(C)CCCCCCCOC(=O)CCCCC(=O)OCCCCCCCC(C)C the outcome was “inactive”.
With Cn1cnc([N+](=O)[O-])c1Sc1ncnc2nc[nH]c12 the outcome was “inactive”.
For CC(C)CC(C)(O)C#CC(C)(O)CC(C)C (stereo not drawn), the outcome was “inactive”.
For CC(=O)OCCC(C)C, the outcome was “inactive”.
In the case of O=C(OC[C@H]1O[C@@H](OC(=O)c2cc(O)c(O)c(OC(=O)c3cc(O)c(O)c(O)c3)c2)[C@H](OC(=O)c2cc(O)c(O)c(OC(=O)c3cc(O)c(O)c(O)c3)c2)[C@@H](OC(=O)c2cc(O)c(O)c(OC(=O)c3cc(O)c(O)c(O)c3)c2)[C@@H]1OC(=O)c1cc(O)c(O)c(OC(=O)c2cc(O)c(O)c(O)c2)c1)c1cc(O)c(O)c(OC(=O)c2cc(O)c(O)c(O)c2)c1, the outcome is reported as “inactive”.
In the case of CCCCCCCCO, the outcome is reported as “inactive”.
With CCOc1cccc(-n2cc(C(=O)N3CCN(c4cc(C(=O)O)c5ccccc5c4)CC3)nc2-c2ccc(C)cc2)c1 the AC50 was 97.5 µM (active).
For CCCCC(CC)COC(=O)CCCCCCCCC(=O)OCC(CC)CCCC (stereo not drawn), the AC50 was 68.5 µM (active).
With C1=CCCC=CCCC=CCC1 the outcome was “inactive”.
For CCOCCOCCOCCO, the outcome was “inactive”.
For Fc1ccccc1[C@@H](F)COC1CCC(Nc2ncnc3[nH]ncc23)CC1 (stereo partly drawn), the outcome was “inactive”.
In the case of O=C(CCCCCCCCc1cccnc1)N1CCC(C=C(c2ccccc2)c2ccccc2)CC1, the outcome is reported as “inactive”.
For Cc1ccc(O)cc1, the outcome was “inactive”.
In the case of CNCc1ccc(NC(=O)c2c[nH]c3c2C(=O)CCC3)cc1, the outcome is reported as “inactive”.
In the case of CCOCCO, the outcome is reported as “inactive”.
In the case of CC[C@H]1CC[C@H](NCc2cc3c(cc2OC)[C@H]2C[C@H]2C(=O)N3C)[C@H](c2ccccc2)N1, the outcome is reported as “inactive”.
In the case of C[C@](N)(Cc1ccc(O)c(O)c1)C(=O)O, the outcome is reported as “inactive”.
In the case of CC(C)(O)c1coc(S(=O)(=O)NC(=O)Nc2c3c(cc4c2CCC4)CCC3)c1, the outcome is reported as “inactive”.
With O=P(OC(CCl)CCl)(OC(CCl)CCl)OC(CCl)CCl the AC50 was 44.9 µM (active).
With Cn1c(=O)c2c(ncn2C)n(C)c1=O the outcome was “inactive”.
For CCOC(=O)COc1ccc2c(c1)CC(NCC(O)c1cccc(Cl)c1)CC2 (stereo not drawn), the AC50 was 28.7 µM (active).
For CNS(=O)(=O)c1cc(C(=O)N2CCC(CCN3C4CCC3CC(n3c(C)nc5ccccc53)C4)(c3cccc(F)c3)CC2)c(Cl)cc1F (stereo not drawn), the AC50 was 40.9 µM (active).

Test: APR_HepG2_MitoMembPot_24hr: Apredica 24-hour HepG2 Assay for Mitochondrial Membrane Potential (AID 2282911)
Conditions: imaging, actives raise or lower the signal
Procedure, shortened: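 Human hepatoma HepG2 cultures received ten compound concentrations up to 200 uM for 24 hr. Membrane-potential dye signal, captured by automated fluorescence microscopy, was scored for gain or loss against DMSO controls.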
For COC(=O)c1c(Cl)c(Cl)c(C(=O)OC)c(Cl)c1Cl, the outcome was “inactive”.
For Clc1nc(Cl)c(Cl)c(Cl)c1Cl, the outcome was “inactive”.
In the case of O=c1[nH]c2ccc(S(=O)CCN3CCC(Cc4ccc(F)cc4)CC3)cc2o1 (stereo not drawn), the outcome is reported as “inactive”.
In the case of Cn1cnc([N+](=O)[O-])c1Sc1ncnc2nc[nH]c12, the outcome is reported as “inactive”.
With O=C(OC[C@H]1O[C@@H](OC(=O)c2cc(O)c(O)c(OC(=O)c3cc(O)c(O)c(O)c3)c2)[C@H](OC(=O)c2cc(O)c(O)c(OC(=O)c3cc(O)c(O)c(O)c3)c2)[C@@H](OC(=O)c2cc(O)c(O)c(OC(=O)c3cc(O)c(O)c(O)c3)c2)[C@@H]1OC(=O)c1cc(O)c(O)c(OC(=O)c2cc(O)c(O)c(O)c2)c1)c1cc(O)c(O)c(OC(=O)c2cc(O)c(O)c(O)c2)c1 the AC50 was 26.4 µM (active).
With CCCCC(CC)COC(=O)CCCCCCCCC(=O)OCC(CC)CCCC (stereo not drawn) the outcome was “inactive”.
For C1=CCCC=CCCC=CCC1, the outcome was “inactive”.
With Fc1ccccc1[C@@H](F)COC1CCC(Nc2ncnc3[nH]ncc23)CC1 (stereo partly drawn) the outcome was “inactive”.
With O=C(CCCCCCCCc1cccnc1)N1CCC(C=C(c2ccccc2)c2ccccc2)CC1 the outcome was “inactive”.
With Cc1ccc(O)cc1 the outcome was “inactive”.
With CCOCCO the outcome was “inactive”.
With C[C@](N)(Cc1ccc(O)c(O)c1)C(=O)O the outcome was “inactive”.
For Cn1c(=O)c2c(ncn2C)n(C)c1=O, the outcome was “inactive”.
With CCOC(=O)COc1ccc2c(c1)CC(NCC(O)c1cccc(Cl)c1)CC2 (stereo not drawn) the outcome was “inactive”.
